Test results: PubChem BioAssay AID1159580 (chemical genetic matrix, 2015)
The campaign covered roughly 5,500 compounds. About 2,000 (36%) were called active. Roughly 18% stayed inconclusive and do not appear here. Cut-off read from the data, not from the text of the source: active = normalized growth mostly below about 0.91 (no sharp cut-off); inconclusive = no clear call, values can overlap the other calls; inactive = mostly above about 0.92. The list shows a part of the results.

Assay: chemical genetic growth profiling, strain panel (AID 1159580);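 note: tested at 20 µM; growth read once vehicle control cultures reached saturation at 30 °C; 1 = growth at the plate median or of vehicle wells; lower values mean less growth of the strain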
Conditions: S. cerevisiae deletion strains, growth OD

Measured: normalized growth

CCCN1CCC[C@@H]2Cc3nc(N)ncc3C[C@H]21
inactive: locus YAL013W, strain DEP1, hits give low values 1.02 | locus YAL040C, strain CLN3, hits give low values 1.01 | locus YCL061C, strain MRC1 (second series), hits give low values 1.01 | locus YDR363W, strain ESC2, hits give low values 0.999 | locus YER002W, strain NOP16, hits give low values 1.02 | locus YMR307W, strain GAS1, hits give low values 0.995 | locus YNL128W, strain TEP1, hits give low values 1.01 | locus YNL175C, strain NOP13, hits give low values 1.02 | locus YNL197C, strain WHI3, hits give low values 1.01 | locus YNL224C, strain SQS1, hits give low values 1.01 | locus YNL322C, strain KRE1, hits give low values 0.999 | locus YOR083W, strain WHI5 (second series), hits give low values 1.01 | locus YPL241C, strain CIN2, hits give low values 1
